The results in this text go back to PubChem BioAssay (EPA / NIEHS).

Read-out in test [1]: Collagen I, COL1A1 (gene 1277)
The experiment in a line: BSK_hDFCGF_CollagenI: BioMAP Diversity Plus: hDFCGF Assay for Collagen I Biomarker Activity (AID 2284250). Conditions: primary human foreskin fibroblasts. In a few lines: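 ELISA read-out of Collagen I in human dermal foreskin fibroblast cultures, 24 h after dosing. Gain of signal versus DMSO vehicle defines activity.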

Read-out in test [2]: Interferon-inducible T-cell alpha chemoattractant (ITAC), CXCL11 (gene 6373)
The test can be described thus: BSK_hDFCGF_ITAC: BioMAP Diversity Plus: hDFCGF Assay for Interferon-inducible T-cell alpha chemoattractant (ITAC) Biomarker Activity (AID 2284251). Conditions: primary human foreskin fibroblasts. The method, boiled down:
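Measured by ELISA, the chemokine level serves as the endpoint in human skin fibroblast primary cultures 24 h after compound addition. Increases relative to DMSO-treated wells define activity.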

Read-out in test [3]: Plasminogen activator inhibitor-1 (PAI1), SERPINE1 (gene 5054)
The test can be described thus: BSK_KF3CT_PAI1: BioMAP Diversity Plus: KF3CT Assay for Plasminogen activator inhibitor-1 (PAI1) Biomarker Activity (AID 2284252). Conditions: primary human keratinocytes with fibroblasts. The method, boiled down: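 Keratinocyte + dermal fibroblast co-culture (human primary); 24 h post-dose; PAI-1 by ELISA; gain-of-signal fit vs DMSO control.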

Read-out in test [4]: Monocyte Chemoattractant Protein-1 (MCP1), CCL2 (gene 6347)
The test can be described thus: BSK_IMphg_MCP1: BioMAP Diversity Plus: IMphg Assay for Monocyte Chemoattractant Protein-1 (MCP1) Biomarker Activity (AID 2284253). Conditions: primary human endothelial cells with macrophages. The method, boiled down: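 ELISA readout of MCP-1 at 24 hours in IMphg co-cultures of venular endothelial cells and macrophages, normalised to DMSO; parallel cultures stained with sulforhodamine B for overt cytotoxicity.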

Read-out in test [5]: Interleukin-8 (IL8), CXCL8 (gene 3576)
The experiment in a line: BSK_KF3CT_IL8: BioMAP Diversity Plus: KF3CT Assay for Interleukin-8 (IL8) Biomarker Activity (AID 2284254). Conditions: primary human keratinocytes with fibroblasts. In a few lines: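 IL-8 read-out: ELISA, 24 h post-dose, human skin primary co-culture (keratinocytes + foreskin fibroblasts). DMSO = baseline; positive-direction fit.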

Read-out in test [6]: Macrophage Inflammatory Protein-1 Alpha (MIP1a), CCL3 (gene 6348)
The test can be described thus: BSK_IMphg_MIP1a: BioMAP Diversity Plus: IMphg Assay for Macrophage Inflammatory Protein-1 Alpha (MIP1a) Biomarker Activity (AID 2284255). Conditions: primary human endothelial cells with macrophages. The method, boiled down:
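MIP-1a protein levels were quantified by ELISA after 24 h treatment of human endothelial cell–macrophage co-cultures, compared with DMSO. Parallel cultures were fixed with TCA and stained with 0.1% SRB to gauge overt cytotoxicity.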

Read-out in test [7]: Plasminogen activator inhibitor-1 (PAI1), SERPINE1 (gene 5054)
The test can be described thus: BSK_MyoF_PAI1: BioMAP Diversity Plus: MyoF Assay for Plasminogen activator inhibitor-1 (PAI1) Biomarker Activity (AID 2284256).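 Further: PAI-1 protein level measured by ELISA in fibroblast cultures.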 Conditions: primary human lung fibroblasts. The method, boiled down: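 MyoF lung fibroblasts, human primary; compound 24 h; PAI-1 ELISA; positive-direction fit vs DMSO baseline; parallel SRB total-protein staining for cytotoxicity.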

Read-out in another test: CD69, CD69 (gene 969)
The experiment in a line: BSK_IMphg_CD69: BioMAP Diversity Plus: IMphg Assay for CD69 Biomarker Activity (AID 2284257). Conditions: primary human endothelial cells with macrophages. In a few lines:
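Readout is ELISA for CD69 in primary human venular endothelial cell/macrophage co-culture, taken at 24 h post-dosing. SRB staining of parallel cultures gauged overt cytotoxicity; signal increase versus DMSO defined activity.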

Read-out in test [8]: Eotaxin 3, CCL26 (gene 10344)
The test can be described thus: BSK_BF4T_Eotaxin3: BioMAP Diversity Plus: BF4T Assay for Eotaxin 3 Biomarker Activity (AID 2284258). Conditions: primary human bronchial epithelial cells with fibroblasts. The method, boiled down: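 ELISA measurement of Eotaxin-3 after 24 h chemical exposure in a bronchial epithelial/dermal fibroblast co-culture, with DMSO as baseline. Parallel SRB staining (0.1% SRB after 10% TCA fixation, 560 nm) flagged overt cytotoxicity.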

Read-out in test [9]: Monocyte Chemoattractant Protein-1 (MCP1), CCL2 (gene 6347)
The experiment in a line: BSK_BF4T_MCP1: BioMAP Diversity Plus: BF4T Assay for Monocyte Chemoattractant Protein-1 (MCP1) Biomarker Activity (AID 2284259). Conditions: primary human bronchial epithelial cells with fibroblasts. The method, boiled down:
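MCP-1 ELISA readout taken 24 h after dosing in the BF4T system (bronchial epithelial cells plus dermal fibroblasts). Parallel SRB total-protein staining flagged cytotoxicity; DMSO served as baseline, positive fitting direction.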

Read-out in test [10]: Intercellular Adhesion Molecule 1 (ICAM1), ICAM1 (gene 3383)
The experiment in a line: BSK_BF4T_ICAM1: BioMAP Diversity Plus: BF4T Assay for Intercellular Adhesion Molecule 1 (ICAM1) Biomarker Activity (AID 2284260). Conditions: primary human bronchial epithelial cells with fibroblasts. In a few lines: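 ICAM-1 levels measured by ELISA after 24 h chemical treatment of bronchial epithelial cell/dermal fibroblast co-cultures, read against DMSO baseline. Overt cytotoxicity checked in parallel cultures by sulforhodamine B staining.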

Read-out in test [11]: Interleukin-8 (IL8), CXCL8 (gene 3576)
The experiment in a line: BSK_MyoF_IL8: BioMAP Diversity Plus: MyoF Assay for Interleukin-8 (IL8) Biomarker Activity (AID 2284261). Conditions: primary human lung fibroblasts. In a few lines: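 Lung fibroblasts (human primary) → chemical exposure → 24 h → IL-8 measured by ELISA. Signal increase scored versus DMSO control.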

Read-out in a further test: CD90, THY1 (gene 7070)
The experiment in a line: BSK_BF4T_CD90: BioMAP Diversity Plus: BF4T Assay for CD90 Biomarker Activity (AID 2284262). Conditions: primary human bronchial epithelial cells with fibroblasts. The method, boiled down: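 CD90 levels by ELISA after 24 h treatment of human bronchial epithelial cell/dermal fibroblast cultures, analysed versus DMSO. Overt cytotoxicity checked in parallel cultures by sulforhodamine B staining.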

Read-out in test [12]: Interleukin-8 (IL8), CXCL8 (gene 3576)
The test can be described thus: BSK_BF4T_IL8: BioMAP Diversity Plus: BF4T Assay for Interleukin-8 (IL8) Biomarker Activity (AID 2284263). Conditions: primary human bronchial epithelial cells with fibroblasts. In a few lines: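 Human bronchial epithelial cells with dermal fibroblasts co-culture; IL-8 measured by ELISA 24 hours after dosing, fitted vs DMSO. Cytotoxicity tracked in parallel cultures by SRB total-protein staining.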

Read-out in test [13]: Interleukin-1 alpha (IL1a), IL1A (gene 3552)
The test can be described thus: BSK_BF4T_IL1a: BioMAP Diversity Plus: BF4T Assay for Interleukin-1 alpha (IL1a) Biomarker Activity (AID 2284264). Conditions: primary human bronchial epithelial cells with fibroblasts. The method, boiled down: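 ELISA read-out of IL-1α from bronchial epithelial cell/dermal fibroblast co-cultures 24 h after compound addition. Increases scored against DMSO negative control. Cytotoxicity monitored by sulforhodamine B staining of parallel cultures.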

Read-out in a further test: Decorin, DCN (gene 1634)
The test can be described thus: BSK_MyoF_Decorin: BioMAP Diversity Plus: MyoF Assay for Decorin Biomarker Activity (AID 2284265). Conditions: primary human lung fibroblasts. In a few lines: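 ELISA readout of decorin, 24 h post-dosing; primary human lung fibroblast (MyoF) culture; gain-of-signal fit vs DMSO baseline.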

Read-out in a further test: KRT18 (gene 3875)
The experiment in a line: BSK_BF4T_Keratin818: BioMAP Diversity Plus: BF4T Assay for Keratin 818 Biomarker Activity (AID 2284266). Conditions: primary human bronchial epithelial cells with fibroblasts. In a few lines:
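Keratin 8/18 levels quantified by ELISA after 24 h chemical treatment of bronchial epithelial cell/dermal fibroblast co-cultures, fitted in positive direction relative to DMSO. Parallel SRB staining tracks overt cytotoxicity.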

Test [14] can be described thus: BSK_MyoF_SRB: Viability Assessment in the BioMAP Diversity Plus: MyoF Assay (AID 2284267).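 Further: total protein by SRB absorbance in parallel cultures as cytotoxicity measure.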 Conditions: primary human lung fibroblasts. In a few lines:
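Lung fibroblast cultures, 24 h post-dose; fix 10% TCA, stain 0.1% SRB, read 560 nm. Signal = total protein as cytotoxicity measure; fitted relative to DMSO negative control.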

Read-out in test [15]: Matrix Metallopeptidase 1 (MMP1), MMP1 (gene 4312)
The test can be described thus: BSK_MyoF_MMP1: BioMAP Diversity Plus: MyoF Assay for Matrix Metallopeptidase 1 (MMP1) Biomarker Activity (AID 2284268). Conditions: primary human lung fibroblasts. In a few lines: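 Cells: human lung fibroblasts. Exposure: 24 h chemical dosing. Detection: ELISA for MMP1. Analysis: upward fitting against DMSO negative control.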

Read-out in test [16]: TIMP metallopeptidase inhibitor 1 (TIMP1), TIMP1 (gene 7076)
The test can be described thus: BSK_MyoF_TIMP1: BioMAP Diversity Plus: MyoF Assay for TIMP metallopeptidase inhibitor 1 (TIMP1) Biomarker Activity (AID 2284269). Conditions: primary human lung fibroblasts. In a few lines:
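TIMP-1 levels were determined by ELISA in human lung fibroblasts treated for 24 h. DMSO served as negative control and baseline for upward curve fitting.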

Where “and” joins values, the source holds several entries; their conditions need not be identical. Equal entries are not always repeated. Some structures have more than one record in an assay (separate samples or runs), and their calls can disagree. Calls of active or inactive are those of the source. How the source made its calls: active means hit-call score of the fitted dose curve at least 0.9, where 1 is the maximum; inactive means score below 0.9.

With `O=C(Cl)C(F)(F)C(F)(F)C(F)(F)C(F)(F)C(F)(F)C(F)(F)C(F)(F)F`, the outcome in test [1], in test [2], in [3], in test [4], in test [5] and in [6] was inactive. Also, the outcome in test [7] is “inactive”; with CD69, CD69 (gene 969), “inactive”; in test [8] it was “inactive”; in [9], “inactive”; in [10], “inactive”; in test [11] it was “inactive”. Also, the outcome with CD90, THY1 (gene 7070) is “inactive”; in test [12], “inactive”; in test [13], “inactive”; with Decorin, DCN (gene 1634) it was “inactive”; with KRT18 (gene 3875), “inactive”; in test [14] it was “inactive”. In addition, the result in test [15] and in test [16] was inactive. For the same molecule, the AC50 in test [4] was 52.9 µM (active); in [6], 0.237 µM (active).

Turning to `O=C(Cl)C(F)(F)C(F)(F)C(F)(F)C(F)(F)C(F)(F)C(F)(F)F`, the outcome in [1], in test [3], in [4], in test [5], in test [6] and in test [7] was inactive. In addition, the outcome is “inactive” with CD69, CD69 (gene 969); “inactive” in test [8]; “inactive” in test [9]; “inactive” in test [10]; “inactive” in test [11]; “inactive” with CD90, THY1 (gene 7070). Also, the outcome is “inactive” in test [12]; “inactive” in test [13]; “inactive” with Decorin, DCN (gene 1634); “inactive” in the test with KRT18 (gene 3875); “inactive” in [14]; “inactive” in test [15]. Further, the result in test [16] was inactive.

Take `NC(=O)C(F)(F)C(F)(F)C(F)(F)C(F)F`: the result in test [1], in [3], in test [4], in test [5], in test [6] and in [7] was inactive. Also, the outcome is “inactive” in the test with CD69, CD69 (gene 969); “inactive” in test [8]; “inactive” in test [9]; “inactive” in test [10]; “inactive” in test [11]; “inactive” in the test with CD90, THY1 (gene 7070). The outcome in test [12] is “inactive”; in test [13], “inactive”; with Decorin, DCN (gene 1634) it was “inactive”; with KRT18 (gene 3875) it was “inactive”; in [14], “inactive”; in test [15], “inactive”. Moreover, the result in [16] was inactive.

For `O=S(=O)(Cl)C(F)(F)C(F)(F)C(F)(F)C(F)(F)C(F)(F)C(F)(F)C(F)(F)C(F)(F)F`, the outcome in [1] is “inactive”; in [4] it was “inactive”; in [5], “inactive”; in [6], “inactive”; in test [7] it was “inactive”; with CD69, CD69 (gene 969) it was “inactive”. The outcome is “inactive” in [10]; “inactive” in test [11]; “inactive” in the test with CD90, THY1 (gene 7070); “inactive” in [12]; “inactive” in test [13]; “inactive” in the test with Decorin, DCN (gene 1634). In addition, the result (in the test with KRT18 (gene 3875); in [14]; in test [15]; in test [16]) was inactive. The AC50 was 25 µM (active) and 22.1 µM (active) in test [3]; 15.1 µM (active) in the test with CD69, CD69 (gene 969); 28.3 µM (active) and 19.5 µM (active) in [8]; 46.5 µM (active) and 43.3 µM (active) in test [9]; 46.3 µM (active) in test [13]; 22.3 µM (active) with Decorin, DCN (gene 1634). Moreover, in the test with KRT18 (gene 3875), the AC50 is 48.5 µM (active).
